Results on 27 compounds are retold here after ChEMBL document CHEMBL1157539, “Thousands of chemical starting points for antimalarial lead identification” (Nature, 2010).

As a reminder, the Inhibition is the share of the control response that was lost under treatment.

Values joined by “and” are separate entries in the source; they are usually repeats but may differ in a detail not shown here. Identical values can stand only once.

Common to all, as to assay type: functional
For assay [1], the system named is Plasmodium falciparum. Briefly: GSK_TCMDC: Inhibition of Plasmodium falciparum 3D7 in whole red blood cells, using parasite LDH activity as an index of growth. Test compounds present at 2uM.
Assay [2] has as its system Plasmodium falciparum. Briefly: GSK_TCMDC: Inhibition of Plasmodium falciparum Dd2 in whole red blood cells, using parasite LDH activity as an index of growth. Test compounds present at 2uM.
Assay [3] concerns HepG2. Nature of the assay: GSK_TCMDC: Percent inhibition of human HepG2 cell line. Test compounds present at 10uM.

For the compound `CCCCn1c(C)c(C(=O)OCC)c2cc(OC(C)=O)c(Br)cc21`, the Inhibition is on record as 98% in assay [1], 79% in assay [2] and 0% in assay [3].
The corresponding values for `CC(Cc1ccc(OCCCCOc2ccccc2)cc1)NCCC1CCCN1C` (stereo unspecified) are 99%, 98% and 100%.
For the compound `Cc1[nH]c2ccccc2c1C1=CCN(CCN2CCCc3c(Br)cccc3C2=O)CC1`, the Inhibition in assay [1] was 95%; in assay [2] it was 90%; in assay [3], 10%.
Consider `O=C(O)C(F)(F)F.O=C(c1cccs1)N(Cc1cccc(-c2ccc(CNC3CCCC3)cc2)c1)C1CCN(Cc2ccccc2)CC1`, for which the Inhibition in assay [1] is 90%; in assay [2], 74%; in assay [3] it was 20%.
As to `COc1cccc(C2(NC[C@@H](O)[C@H](Cc3ccccc3)NC(=O)c3ccccc3)CCCCC2)c1`, the results for the Inhibition in assay [1], in assay [2] and in assay [3] were 97%, 67% and 14%, respectively.
Turning to `CC(Cc1ccc(OCCOc2ccccc2)cc1)NCC(O)c1cccc(C(F)(F)F)c1` (stereo unspecified), the Inhibition is 91% in assay [1], 76% in assay [2] and 16% in assay [3].
For `Fc1ccc(N(c2nc(-c3cc(F)cc(C(F)(F)F)c3)cs2)C2CCNCC2)cc1.O=C(O)C(F)(F)F` the same measures were 95%, 10% and 35%.
For `CC(C)CNCc1cccc(-c2ccccc2CN(C(=O)Nc2ccccc2)C2CCN(Cc3ccccc3)CC2)c1.O=C(O)C(F)(F)F` the same measures were 100%, 68% and 36%.
Take `COc1ccccc1CNCC(O)c1cc(C(F)(F)F)ccc1C(F)(F)F` (stereo unspecified): the figures for the Inhibition in assay [1], in assay [2] and in assay [3] were 100%, 95% and 10%, respectively.
Consider `CCN(Cc1ccccc1)CC(O)c1ccc(Cl)c(Cl)c1.Cl` (stereo unspecified), for which the values for the Inhibition in assay [1], in assay [2] and in assay [3] were 96%, 71% and 2%, respectively.
The corresponding values for `CC[C@H]1CN2CC[C@@H]1C[C@H]2[C@H](O)c1cc[n+]([O-])c2ccc(OC)cc12` are 95%, 1% and 0%.
The corresponding values for `C[C@H](Cc1ccc(OCCCCCCOc2ccccc2)cc1)NC[C@@H](O)c1cc(Br)no1.Cl` are 94%, 70% and 21%.
On to `CC[C@H]1CN2CC[C@H]1C[C@H]2[C@H](O)c1cc(-c2ccc(C)cc2)nc2ccc(OC)cc12.Cl`, for which the Inhibition worked out at 99% in assay [1], 99% in assay [2] and 22% in assay [3].
For the compound `CN(c1cc(NC(=O)c2ccc(F)cc2)ccn1)C1CCN(Cc2cccc(F)c2)CC1.O=C(O)C(F)(F)F`, the Inhibition was 100% in assay [1], 97% in assay [2] and 13% in assay [3].
With `CC(=O)C1(c2ccccc2)CCN(CCC2(c3ccc(Cl)c(Cl)c3)CN(C(=O)C3CCCCC3)CCO2)CC1` (stereo unspecified), the Inhibition in assay [1] is reported as 100%; in assay [2], 99%; in assay [3], 3%.
In the case of `CNCCCN(C)C(=O)Oc1c(Br)c(C)nc(C)c1-c1ccc(Oc2ccc(OC(F)(F)F)cc2)cc1.Cl`, the Inhibition in assay [1] worked out at 96%; in assay [2], 96%; in assay [3], 17%.
For `Cc1[nH]c2ccc(O)cc2c1C1CCN(CC2CCC(NC(=O)/C=C/c3c(Cl)cccc3Cl)CC2)CC1` (stereo unspecified), the Inhibition in assay [1] worked out at 100%; in assay [2] it was 93%; in assay [3], 25%.
Regarding `COc1cccc(C(=O)C2CC2CN2CC=C(c3c(C)[nH]c4ccccc34)CC2)c1` (stereo unspecified), the Inhibition in assay [1] was determined as 92%; in assay [2], 87%; in assay [3], 13%.
Consider `Cl.Cl.c1ccc2c(NCCCCCCNc3c4ccccc4nc4ccccc34)c3ccccc3nc2c1`, for which the Inhibition in assay [1] is reported as 99%; in assay [2], 80%; in assay [3] it was 60%.
For `Cc1ccc(C(=O)Nc2ccnc(N(C)C3CCN(Cc4cccc(O)c4)CC3)c2)cn1.O=C(O)C(F)(F)F`, the Inhibition in assay [1] was found to be 90%; in assay [2] it was 1%; in assay [3], 0%.
Consider `COc1ccc(CN2CCN(CCOC(c3ccc(F)cc3)c3ccc(F)cc3)CC2)c(O)c1`, for which the Inhibition worked out at 97% in assay [1], 97% in assay [2] and 6% in assay [3].
In the case of `CN(C)CCC(=O)c1ccccc1.Cl`, the Inhibition in assay [1] amounted to 100%; in assay [2], 5%; in assay [3] it was 11%.
Consider `CC(C)NC(=O)Cn1cc(C2CCN(CC3CCN(C(=O)/C=C/c4ccc(Cl)c(Cl)c4)CC3)CC2)c2ccccc21.O=C(O)C(F)(F)F`, for which the results for the Inhibition in assay [1], in assay [2] and in assay [3] were 97%, 55% and 31%, respectively.
Turning to `CCCCCCC(C)c1cc(O)c2c(c1)OC(C)(C)c1ccncc1-2.Cl` (stereo unspecified), the Inhibition in assay [1] was found to be 100%; in assay [2] it was 61%; in assay [3], 0%.
The corresponding values for `CNC(=O)c1ccc2[nH]cc(C3CCN(CC4CCN(C(=O)/C=C/c5ccc(Cl)c(Cl)c5)CC4)CC3)c2c1` are 100%, 88% and 3%.
Take `O=C(C=Cc1ccc(F)c(Br)c1)NC1CCC(CN2CCC(c3c[nH]c4ccccc34)CC2)CC1` (stereo unspecified): the Inhibition was 100% in assay [1]; 67% and 50% in assay [2]; 28% and 39% in assay [3].
Consider `COC(=O)c1ccc(CC(C)NCC(O)c2ccc(F)c(Cl)c2)cc1.Cl` (stereo unspecified), for which the figures for the Inhibition in assay [1], in assay [2] and in assay [3] were 98%, 78% and 0%, respectively.
